High-throughput results: PubChem, National Center for Advancing Translational Sciences (NCATS)
IL1B secr inh: inhibitors of inflammasome signaling (IL-1 beta secretion); THP-1 LPS/ATP IL-1B secretion, AlphaLISA, 16 h; stronger effect = lower value; activity change, % at 57.5 µM; 360,000 tested, 4.7% active; in the data active = activity change below about -50%; inconclusive = mostly about -30% to -49%
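Secreted IL-1B measured by AlphaLISA bead assay after 16 h compound exposure of THP-1 cells; compounds (final up to 57.5 uM) added 1 h before LPS (250 ng/mL) and ATP (1.25 mM) stimulation; lower signal means less secretion.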
HT1080NT lethal: kills 2HG-producing HT-1080-NT fibrosarcoma cells | HT-1080-NT fibrosarcoma viability, CellTiter-Glo ATP luminescence, 48 h | Potency, µM (titrated, usually from 46.1 µM), for inactives: at the top dose activity, negative = less viability, usual class: cytotoxic | AID 686970 | 360,000 tested, 1.6% active;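 also: NT is the 2HG producing partner of a matched IDH1 knockdown line; potency is read from the fitted curve at half-maximal effect; 0% = DMSO-treated cells and -100% = media-only wells without cells; nearly all actives have a fitted effect of over 55% in size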
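Compounds were tested in concentration-response format on HT-1080-NT cells for 48 hours at 37 degrees C. Cell viability came from CellTiter-Glo luminescence; curves were classified by r2, response magnitude and activity.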
DT40 TDP1 CPT: growth inhibition of DT40 Tdp1-/-;hTDP1 cells with camptothecin (screen for TDP1 inhibitors); chicken DT40 Tdp1-/-;hTDP1 cells + 20 nM CPT, ATP luminescence, 48 h; Potency, µM (top dose mostly 46.2 µM), for the others: at the top dose activity change, negative = growth inhibition, most hits filed as inhibitors; 420,000 tested, 12% active; AID 686979; also: potency is read from the fitted curve at half-maximal effect; nearly all actives have a fitted effect of over 55% in size
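Cell growth measured by CellTiter-Glo luminescence after a minimum 48 h, 37 C compound exposure with 20 nM CPT in Tdp1-knockout DT40 cells stably expressing hTDP1, seeded 400/well; qHTS titration format.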
ELG1 DNA repair: inhibitors of ELG1-dependent DNA repair in HEK293T cells | HEK293T ELG1-luciferase reporter, luminescence, 16 h; DNA damage induced by 5-fluorouridine | 330,000 tested, 2.3% active | Potency, µM (top dose mostly 46.1 µM), for inactives: at the highest dose activity change, negative = inhibition, hits mostly inhibitors; also: potency is read from the fitted curve at half-maximal effect; nearly all actives have a fitted effect of over 55% in size
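Quantitative HTS, concentration-response format. 2,000 cells/well co-treated with 5-fluorouridine and compound, 16 hr in 5% CO2 at 37 °C; ONE-Glo luminescence read after 30 min.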
TDP1 cell noCPT: qHTS for Inhibitors of human tyrosyl-DNA phosphodiesterase 1 (TDP1): qHTS in cells in absence of CPT; DT40 Tdp1-/- hTDP1 cells, no CPT, ATP luminescence, 48 h; Potency, µM (top dose mostly 46.2 µM), for inactives: at the highest dose activity change, negative = growth inhibition, actives largely listed as inhibitors; 420,000 tested, 15% active; also: potency is read from the fitted curve at half-maximal effect; nearly all actives have a fitted effect of over 55% in size
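Seeded 400 DT40-hTDP1 cells/well (vehicle DMSO, no 20 nM CPT); pinned compounds; ≥48 hr at 37 °C; CellTiter-Glo luminescence as viability measure.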
HT1080 IDH1KD tx: toxicity to HT-1080 IDH1 knockdown cells (counter line); 360,000 tested, 2% active; Potency, µM (doses to about 46.1 µM), for inactives: top-dose activity, negative = toxicity, most hits filed as cytotoxic; AID 686971; HT-1080 IDH1 knockdown viability, ATP luminescence, 48 h;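 also: potency is read from the fitted curve at half-maximal effect; 0% = DMSO wells and -100% = cell-free medium wells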
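In this qHTS, HT-1080 cells depleted of IDH1 are exposed for 48 h at 37 °C to compound titrations. Toxicity is scored from CellTiter-Glo luminescence, with DMSO as full viability and medium alone as none.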
* marks the source's active call; other numbers are inactive results. Only some compounds are listed: those with a hit (about 19% of all), similar ones and a draw of the others. Unless noted, calls follow the shape of the dose curve; as a rule, active = well fitted curve in the direction sought with a large enough effect; inconclusive = small, poorly fitted or top-dose-only effect, or another doubt; inactive = no such curve, though single readings can be large; an effect the other way counts as inactive or inconclusive. Unless noted, % is scaled to controls: 0 for no effect and ±100 for the full control effect.

Screening O=c1nc2ccccc2c2n1CC(CN1CCN(c3ccccc3F)CC1)N2 (stereo not drawn) returned IL1B secr inh 11.4, HT1080NT lethal 1.2%, DT40 TDP1 CPT inconclusive, ELG1 DNA repair inconclusive, TDP1 cell noCPT 13µM* and HT1080 IDH1KD tx 1.1%.
`CCc1nc2ccccc2n1CCC(C)C` gave IL1B secr inh 27.1, HT1080NT lethal -4.6%, DT40 TDP1 CPT 25.9µM*, ELG1 DNA repair 0.0%, TDP1 cell noCPT 16.4µM* and HT1080 IDH1KD tx -0.9%.
O=S(=O)(c1ccc2nc(Nc3cccc(F)c3)ccc2c1)N1CCCC1 was read as DT40 TDP1 CPT 23.1µM* and TDP1 cell noCPT inconclusive.
For COc1ccc(NCC(=O)Nc2cccc(S(=O)(=O)N3CCCC3)c2)cc1Cl the results were IL1B secr inh -11.7, HT1080NT lethal -14.4%, DT40 TDP1 CPT inconclusive, ELG1 DNA repair 0.0%, TDP1 cell noCPT 13µM* and HT1080 IDH1KD tx -17.9%.
Screening CCc1cc2c(Sc3nc4ccccc4s3)ncnc2s1 returned IL1B secr inh inconclusive, HT1080NT lethal 5.17µM*, DT40 TDP1 CPT 5.17µM*, ELG1 DNA repair -13.0%, TDP1 cell noCPT 9.2µM* and HT1080 IDH1KD tx inconclusive.
Screening CSCCC(NC(=O)COc1ccccc1)C(=O)N1CCCCCC1 (stereo not drawn) returned IL1B secr inh -23.6, HT1080NT lethal 6.3%, DT40 TDP1 CPT -24.0%, ELG1 DNA repair 13.7%, TDP1 cell noCPT inconclusive and HT1080 IDH1KD tx 0.5%.
Screening CCCCC(=O)N1CC(=O)Nc2ccc(F)cc2C1c1ccccc1 (stereo not drawn) returned IL1B secr inh 9.2, HT1080NT lethal 5.2%, DT40 TDP1 CPT 3.0%, ELG1 DNA repair -11.1%, TDP1 cell noCPT -4.4% and HT1080 IDH1KD tx 5.7%.
`CCN(CC)S(=O)(=O)c1ccc2[nH]cc(C(=O)NCCC3=CCCCC3)c(=O)c2c1` gave IL1B secr inh inconclusive, HT1080NT lethal inconclusive, DT40 TDP1 CPT 10.3µM*, ELG1 DNA repair 13µM*, TDP1 cell noCPT 18.4µM* and HT1080 IDH1KD tx 23.1µM*.
COc1ccc(Cl)cc1NC(=O)CN(C)C(=O)c1cc(=O)c2ccccc2o1 was read as IL1B secr inh -14.3, HT1080NT lethal -2.5%, DT40 TDP1 CPT -40.3%, ELG1 DNA repair inconclusive, TDP1 cell noCPT inconclusive and HT1080 IDH1KD tx 3.5%.
Screening CC(C)N(C(=O)[C@H]1CC(CC(=O)NCc2cccc(C(F)(F)F)c2)C(=O)N2CCc3c([nH]c4ccccc34)[C@]12C)C(C)C (stereo partly drawn) returned IL1B secr inh inconclusive, HT1080NT lethal 1.2%, DT40 TDP1 CPT 18.4µM*, ELG1 DNA repair inconclusive, TDP1 cell noCPT 23.1µM* and HT1080 IDH1KD tx 1.6%.
For CC(=O)c1cc(-c2ccc(F)cc2)n(CC(=O)NCc2ccc(C)cc2)c1C the results were DT40 TDP1 CPT 16.4µM* and TDP1 cell noCPT 8.2µM*.
For C[C@@H]1CN([C@@H](C)CO)C(=O)CCCn2cc(nn2)CO[C@H]1CN(C)S(=O)(=O)c1ccccc1F the results were IL1B secr inh 8.9, HT1080NT lethal 7.9%, DT40 TDP1 CPT -1.4%, TDP1 cell noCPT -21.6% and HT1080 IDH1KD tx 7.0%.
For COc1ccccc1C(=O)CSc1ccccn1 the results were IL1B secr inh 17.4, HT1080NT lethal 14.3%, DT40 TDP1 CPT 6.4%, ELG1 DNA repair inconclusive, TDP1 cell noCPT -15.2% and HT1080 IDH1KD tx 12.2%.
`C=CCn1c(SCC(=O)NCC2CCCO2)nnc1-c1ccncc1` (stereo not drawn) gave IL1B secr inh 0.0, HT1080NT lethal -5.6%, DT40 TDP1 CPT -5.4%, ELG1 DNA repair 7.9%, TDP1 cell noCPT -13.7% and HT1080 IDH1KD tx -4.1%.
